Screens: PubChem BioAssay, National Center for Advancing Translational Sciences (NCATS)
Rab9 prom act: qHTS Assay for Rab9 Promoter Activators; Huh7 Rab9 promoter-luciferase reporter, luminescence, 24 h; AID 485297, 2010; Potency, µM (series often up to 9.22 µM), most hits filed as activators; 320,000 tested, 2.8% active; also: nearly all actives have a fitted effect of over 60% in size
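Luciferase signal after 10 min detection reagent at ambient indicates Rab9 promoter upregulation; stably transfected Huh7 cells were treated 24 h with compound in DMSO at 37 °C, 5% CO2.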
FLuc modulator: qHTS profiling assay for firefly luciferase inhibitor/activator using purifed enzyme and Km concentrations of substrates (counterscreen for miR-21 project); 360,000 tested, 6.9% active; Luciferin 4-monooxygenase (Photinus pyralis), P08659; Potency, µM (top dose mostly 57.5 µM), actives largely listed as inhibitors; AID 588342, 2011; purified FLuc, Km substrates, luminescence inhibition; also: nearly all actives have a fitted effect of over 55% in size
Target sequence (P08659 whole entry, looked up): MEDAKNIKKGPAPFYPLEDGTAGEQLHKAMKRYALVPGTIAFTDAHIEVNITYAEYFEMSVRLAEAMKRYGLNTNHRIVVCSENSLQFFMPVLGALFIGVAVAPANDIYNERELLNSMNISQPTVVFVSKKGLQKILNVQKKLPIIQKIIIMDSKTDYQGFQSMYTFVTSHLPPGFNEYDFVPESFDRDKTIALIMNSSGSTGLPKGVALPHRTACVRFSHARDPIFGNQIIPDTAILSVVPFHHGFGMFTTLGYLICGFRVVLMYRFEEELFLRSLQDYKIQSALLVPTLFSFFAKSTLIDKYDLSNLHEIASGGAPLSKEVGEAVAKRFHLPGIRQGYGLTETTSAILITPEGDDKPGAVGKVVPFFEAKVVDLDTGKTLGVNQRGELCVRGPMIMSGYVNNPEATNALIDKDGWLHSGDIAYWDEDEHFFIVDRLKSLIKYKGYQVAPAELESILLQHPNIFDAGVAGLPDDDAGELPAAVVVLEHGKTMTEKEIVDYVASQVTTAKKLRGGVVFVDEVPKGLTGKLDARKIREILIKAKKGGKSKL
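Biochemical qHTS of compounds, final roughly 60 µM downward over six points, against 10 nM purified firefly luciferase using Km concentrations of substrates (10 uM D-luciferin, 10 uM ATP) in Tris acetate pH 7.5 buffer; luminescence output.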
NPC1 promoter act: qHTS Assay for NPC1 Promoter Activators; 320,000 tested, 2.4% active; Huh7 NPC1 promoter luciferase reporter, 24 h; AID 485313, 2010; Potency, µM (highest dose often 9.22 µM), usual class: activators; also: nearly all actives have a fitted effect of over 60% in size
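Readout is luciferase luminescence, reflecting NPC1 promoter activation in stably transfected Huh7 cells after 24 h compound exposure at 37 °C in reduced-serum medium with 10% FBS.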
ELG1 genotox: qHTS screen for small molecules that induce genotoxicity in human embryonic kidney (HEK293T) cells expressing luciferase-tagged ELG1 | Potency, µM (highest dose often 46 µM), most hits filed as activators | 330,000 tested, 1.3% active | HEK293T ELG1-luciferase reporter, luminescence, 16 h; also: nearly all actives have a fitted effect of over 60% in size
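After overnight (16 hr) compound treatment at 37 °C, ELG1-luciferase HEK293T cells were lysed with ONE-Glo; luminescence quantified 30 min later at room temperature.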
SMN2 splice up: qHTS Assay for Enhancers of SMN2 Splice Variant Expression. HEK293 SMN2-luciferase splicing reporter, luminescence, 30-36 h. Potency, µM (series often up to 46.1 µM), actives largely listed as activators. 210,000 tested, 2.8% active; also: nearly all actives have a fitted effect of over 55% in size
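HEK293 cells carry an SMN2 minigene-luciferase reporter in which exon 7 inclusion puts luciferase in frame. Cells were seeded at 2000 cells/well, attached for 10-12 hours, then exposed to compounds for 30-36 hours at 37C before ONE-Glo luminescence.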
Large screens that a line does not name were inactive. Compounds with a hit are over-represented: about 7.4% of the library has one in this group of screens. Calls follow the shape of the dose curve; as a rule, active = well fitted curve in the direction sought with a large enough effect; inconclusive = small, poorly fitted or top-dose-only effect, or another doubt; inactive = no such curve, though single readings can be large; an effect the other way counts as inactive or inconclusive.

Oc1c(/C=N/Nc2cccc3cccnc23)ccc2ccccc12	Rab9 prom act 3.2µM, FLuc modulator inconclusive, NPC1 promoter act inconclusive, ELG1 genotox inconclusive, SMN2 splice up 11µM
C=CCN1C(=O)/C(=C\c2ccc(OC(=O)c3ccco3)c(OC)c2)SC1=S	none
Cc1cccc(-c2nc(C#N)c(N3CCC(C)CC3)o2)c1	none (no result: SMN2 splice up)
O=C(O)COc1ccccc1/C=N/NC(=O)c1cc(-c2ccccc2)nc2ccccc12	FLuc modulator 2.7µM (no result: SMN2 splice up)
CC1CCC(NC(=O)CCNC(=O)c2ccc(Br)cc2)CC1 (stereo not given)	Rab9 prom act 2.5µM, FLuc modulator inconclusive, NPC1 promoter act 4.5µM, ELG1 genotox inconclusive (no result: SMN2 splice up)
CCOC(=O)CCc1c(C)c2cc3c(c(C)c2oc1=O)OCN(CCc1ccccc1OC)C3	none (no result: Rab9 prom act, NPC1 promoter act, ELG1 genotox)
N/C(=N\OC(=O)c1ccc(=O)n(Cc2ccccc2)c1)c1ccccn1	FLuc modulator inconclusive
O=C(O)CNc1ccc(C(=O)O)cc1	none (no result: Rab9 prom act, FLuc modulator, NPC1 promoter act, ELG1 genotox)
CCCC1CCC(c2nc(-c3cccnc3)no2)CC1 (stereo not given)	Rab9 prom act inconclusive, FLuc modulator 23.9µM
CC(C)(C)CNCCO	none (no result: Rab9 prom act, FLuc modulator, NPC1 promoter act, ELG1 genotox)
Fc1ccccc1COc1ccc(C(=S)N2CCCC2)cc1	Rab9 prom act inconclusive, FLuc modulator 17µM, NPC1 promoter act inconclusive, ELG1 genotox inconclusive (no result: SMN2 splice up)
COc1ccc(NC(=S)Nc2ncccc2C)c(OC)c1	Rab9 prom act inconclusive, FLuc modulator 9.53µM, NPC1 promoter act inconclusive, SMN2 splice up inconclusive
CCn1cc(C(=O)NCCc2ccc(Cl)cc2)c(=O)c2cc(S(=O)(=O)N3CCC(C)CC3)ccc21	none (no result: Rab9 prom act, NPC1 promoter act, ELG1 genotox)
CCC1=Nc2ccccc2-c2nnc(SC)nc2O1	SMN2 splice up 2µM
CCCCNC(=O)C1=CC(c2ccc3c(c2)OCO3)=NS(=O)(=O)N1C	none (no result: Rab9 prom act, NPC1 promoter act, ELG1 genotox, SMN2 splice up)
Cc1ccc(/C=C/c2nnc(-c3cccs3)o2)cc1	Rab9 prom act 0.89µM, FLuc modulator 1.7µM, NPC1 promoter act 0.35µM, ELG1 genotox inconclusive, SMN2 splice up 10µM
Nc1ccc(N(CCO)CCO)cc1	none (no result: SMN2 splice up)
CCOC(=O)c1cccc(NC(=O)c2cc3sccc3n2C)c1	Rab9 prom act 0.89µM, FLuc modulator 24µM, NPC1 promoter act 0.35µM, ELG1 genotox inconclusive, SMN2 splice up 14µM
C[C@@H](C(=O)Nc1ccc2ccccc2c1)[C@@H]1C[C@@]1(C)[C@@H](NS(=O)(=O)c1ccc(-c2ccccc2)cc1)c1ccccc1	none (no result: Rab9 prom act, FLuc modulator, NPC1 promoter act, ELG1 genotox)
COc1ccc(C2CN=NC23CCCc2ccccc2C3=O)cc1 (stereo not given)	none
Cc1ccc(OCCOc2cccc(Br)c2)c([N+](=O)[O-])n1	Rab9 prom act inconclusive, FLuc modulator inconclusive, NPC1 promoter act inconclusive, ELG1 genotox inconclusive, SMN2 splice up 18µM
Cc1ccc(C(=O)NC2(C(F)(F)F)N=C(c3ccccc3)N(C3CCCCC3)C2=O)cc1 (stereo not given)	none (no result: Rab9 prom act, NPC1 promoter act, ELG1 genotox)
CC(=O)Nc1cc(C(=O)OCC(=O)c2ccc(Cl)cc2Cl)ccc1C	FLuc modulator 2.39µM
O=C(O)c1nnsc1COCc1ccccc1	none (no result: Rab9 prom act, FLuc modulator, NPC1 promoter act, ELG1 genotox)
N#C/C(=C\c1c[nH]c2ccccc12)C(=O)NC1CCCC1	FLuc modulator 15.1µM (no result: SMN2 splice up)
CC(=O)c1ccc(NCC2COc3ccccc3O2)c([N+](=O)[O-])c1 (stereo not given)	Rab9 prom act 1.1µM, FLuc modulator 17µM, NPC1 promoter act 2.8µM, ELG1 genotox inconclusive, SMN2 splice up 5.6µM
N#C/C(=N\Nc1ccccc1)C(=N)N1CCCCC1	Rab9 prom act inconclusive, FLuc modulator 5.4µM, NPC1 promoter act 2µM, ELG1 genotox 6.5µM, SMN2 splice up 11µM
Cc1nnc(N/N=C/c2ccc(-c3ccccc3F)o2)n1N	Rab9 prom act inconclusive, FLuc modulator 21µM, ELG1 genotox inconclusive (no result: SMN2 splice up)
CCC1CCc2c(sc(NC(=O)c3cnccn3)c2C(N)=O)C1 (stereo not given)	FLuc modulator 2.39µM (no result: SMN2 splice up)
CCOC(=O)Cn1nnc(-c2ccc(SC)cc2)n1	FLuc modulator 12µM
Oc1ccc(CNc2cccc(C(F)(F)F)c2)c2cccnc12	none (no result: ELG1 genotox, SMN2 splice up)
